For 18 sequences, binding signal results are on record in PMC11006913.

Holding throughout (assay): PBM; 200 nM protein, PBS
Holding throughout (conditions): dsDNA, one strand shown

In test [1] the target is HESX1 (Homo sapiens, UniProt Q9UBX0 95-180, R165K).
In test [2] the target is HESX1 (Homo sapiens, UniProt Q9UBX0 95-180).
Test [3] addresses HESX1 (Homo sapiens, UniProt Q9UBX0 95-180, R109Q).
Test [4] deals with HESX1 (Homo sapiens, UniProt Q9UBX0 95-180, P111T).
For test [5], the target named is HESX1 (Homo sapiens, UniProt Q9UBX0 95-180, F115L).
HESX1 (Homo sapiens, UniProt Q9UBX0 95-180, F115L), sequence (Q9UBX0 95-180 F115L): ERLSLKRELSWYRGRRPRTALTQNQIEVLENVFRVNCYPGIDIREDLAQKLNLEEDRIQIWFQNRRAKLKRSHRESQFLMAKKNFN

HESX1 (Homo sapiens, UniProt Q9UBX0 95-180, R165K), sequence (Q9UBX0 95-180 R165K): as the sequence (Q9UBX0 95-180 F115L) above, with L21F, R71K counted along it
HESX1 (Homo sapiens, UniProt Q9UBX0 95-180, P111T), sequence (Q9UBX0 95-180 P111T): as the sequence (Q9UBX0 95-180 F115L) above, with P17T, L21F counted along it
HESX1 (Homo sapiens, UniProt Q9UBX0 95-180, R109Q), sequence (Q9UBX0 95-180 R109Q): as the sequence (Q9UBX0 95-180 F115L) above, with R15Q, L21F counted along it
HESX1 (Homo sapiens, UniProt Q9UBX0 95-180), sequence (Q9UBX0 95-180): as the sequence (Q9UBX0 95-180 F115L) above, with L21F counted along it

On to AGCCTCGC, for which the binding signal with HESX1 [1] is 6.43 upbm affinity estimate (log intensity, higher = more binding, comparable within an allelic series); with HESX1 [2], 6.5 upbm affinity estimate (log intensity, higher = more binding, comparable within an allelic series); with HESX1 [3], 6.45 upbm affinity estimate (log intensity, higher = more binding, comparable within an allelic series); with HESX1 [4] it was 6.49 upbm affinity estimate (log intensity, higher = more binding, comparable within an allelic series); with HESX1 [5], 6.46 upbm affinity estimate (log intensity, higher = more binding, comparable within an allelic series).

In the case of AATACATA, the binding signal in the test with HESX1 [1] is 7.62 upbm affinity estimate (log intensity, higher = more binding, comparable within an allelic series); in the test with HESX1 [2], 7.7 upbm affinity estimate (log intensity, higher = more binding, comparable within an allelic series); in the test with HESX1 [3], 7.3 upbm affinity estimate (log intensity, higher = more binding, comparable within an allelic series); in the test with HESX1 [4], 7.6 upbm affinity estimate (log intensity, higher = more binding, comparable within an allelic series); with HESX1 [5], 7.4 upbm affinity estimate (log intensity, higher = more binding, comparable within an allelic series).

Take AGACGCTC: the binding signal is 6.35 upbm affinity estimate (log intensity, higher = more binding, comparable within an allelic series) with HESX1 [1]; 6.34 upbm affinity estimate (log intensity, higher = more binding, comparable within an allelic series) with HESX1 [2]; 6.5 upbm affinity estimate (log intensity, higher = more binding, comparable within an allelic series) in the test with HESX1 [3]; 6.36 upbm affinity estimate (log intensity, higher = more binding, comparable within an allelic series) with HESX1 [4]; 6.54 upbm affinity estimate (log intensity, higher = more binding, comparable within an allelic series) with HESX1 [5].

Take AGCGTGGC: the binding signal with HESX1 [1] is 6.53 upbm affinity estimate (log intensity, higher = more binding, comparable within an allelic series); in the test with HESX1 [2] it was 6.42 upbm affinity estimate (log intensity, higher = more binding, comparable within an allelic series); with HESX1 [3], 6.46 upbm affinity estimate (log intensity, higher = more binding, comparable within an allelic series); with HESX1 [4] it was 6.48 upbm affinity estimate (log intensity, higher = more binding, comparable within an allelic series); with HESX1 [5], 6.64 upbm affinity estimate (log intensity, higher = more binding, comparable within an allelic series).

Turning to ACGCCTAC, the binding signal with HESX1 [1] was 6.48 upbm affinity estimate (log intensity, higher = more binding, comparable within an allelic series); with HESX1 [2], 6.44 upbm affinity estimate (log intensity, higher = more binding, comparable within an allelic series); in the test with HESX1 [3] it was 6.44 upbm affinity estimate (log intensity, higher = more binding, comparable within an allelic series); in the test with HESX1 [4] it was 6.5 upbm affinity estimate (log intensity, higher = more binding, comparable within an allelic series); with HESX1 [5], 6.46 upbm affinity estimate (log intensity, higher = more binding, comparable within an allelic series).

With CGGCACGC, the binding signal with HESX1 [1] was 6.6 upbm affinity estimate (log intensity, higher = more binding, comparable within an allelic series); with HESX1 [2] it was 6.41 upbm affinity estimate (log intensity, higher = more binding, comparable within an allelic series); in the test with HESX1 [3] it was 6.57 upbm affinity estimate (log intensity, higher = more binding, comparable within an allelic series); with HESX1 [4], 6.5 upbm affinity estimate (log intensity, higher = more binding, comparable within an allelic series); in the test with HESX1 [5] it was 6.53 upbm affinity estimate (log intensity, higher = more binding, comparable within an allelic series).

In the case of ACTTTATA, the binding signal was 7.59 upbm affinity estimate (log intensity, higher = more binding, comparable within an allelic series) with HESX1 [1]; 7.66 upbm affinity estimate (log intensity, higher = more binding, comparable within an allelic series) in the test with HESX1 [2]; 7.19 upbm affinity estimate (log intensity, higher = more binding, comparable within an allelic series) in the test with HESX1 [3]; 7.41 upbm affinity estimate (log intensity, higher = more binding, comparable within an allelic series) in the test with HESX1 [4]; 7.31 upbm affinity estimate (log intensity, higher = more binding, comparable within an allelic series) with HESX1 [5].

Consider CCGGTCAG, for which the binding signal with HESX1 [1] was 6.41 upbm affinity estimate (log intensity, higher = more binding, comparable within an allelic series); in the test with HESX1 [2], 6.5 upbm affinity estimate (log intensity, higher = more binding, comparable within an allelic series); with HESX1 [3] it was 6.57 upbm affinity estimate (log intensity, higher = more binding, comparable within an allelic series); with HESX1 [4], 6.6 upbm affinity estimate (log intensity, higher = more binding, comparable within an allelic series); with HESX1 [5], 6.53 upbm affinity estimate (log intensity, higher = more binding, comparable within an allelic series).

As for ACATGGCG, the binding signal with HESX1 [1] was 6.32 upbm affinity estimate (log intensity, higher = more binding, comparable within an allelic series); with HESX1 [2] it was 6.4 upbm affinity estimate (log intensity, higher = more binding, comparable within an allelic series); with HESX1 [3] it was 6.43 upbm affinity estimate (log intensity, higher = more binding, comparable within an allelic series); with HESX1 [4] it was 6.38 upbm affinity estimate (log intensity, higher = more binding, comparable within an allelic series); in the test with HESX1 [5] it was 6.49 upbm affinity estimate (log intensity, higher = more binding, comparable within an allelic series).

Consider CACTGGAG, for which the binding signal is 6.53 upbm affinity estimate (log intensity, higher = more binding, comparable within an allelic series) with HESX1 [1]; 6.53 upbm affinity estimate (log intensity, higher = more binding, comparable within an allelic series) in the test with HESX1 [2]; 6.58 upbm affinity estimate (log intensity, higher = more binding, comparable within an allelic series) in the test with HESX1 [3]; 6.6 upbm affinity estimate (log intensity, higher = more binding, comparable within an allelic series) with HESX1 [4]; 6.61 upbm affinity estimate (log intensity, higher = more binding, comparable within an allelic series) in the test with HESX1 [5].

Take CCCGGAGG: the binding signal with HESX1 [1] is 6.31 upbm affinity estimate (log intensity, higher = more binding, comparable within an allelic series); in the test with HESX1 [2], 6.31 upbm affinity estimate (log intensity, higher = more binding, comparable within an allelic series); in the test with HESX1 [3] it was 6.41 upbm affinity estimate (log intensity, higher = more binding, comparable within an allelic series); with HESX1 [4], 6.39 upbm affinity estimate (log intensity, higher = more binding, comparable within an allelic series); with HESX1 [5] it was 6.42 upbm affinity estimate (log intensity, higher = more binding, comparable within an allelic series).

As for GCCTGGCC, the binding signal is 6.59 upbm affinity estimate (log intensity, higher = more binding, comparable within an allelic series) in the test with HESX1 [1]; 6.61 upbm affinity estimate (log intensity, higher = more binding, comparable within an allelic series) in the test with HESX1 [2]; 6.46 upbm affinity estimate (log intensity, higher = more binding, comparable within an allelic series) with HESX1 [3]; 6.51 upbm affinity estimate (log intensity, higher = more binding, comparable within an allelic series) in the test with HESX1 [4]; 6.6 upbm affinity estimate (log intensity, higher = more binding, comparable within an allelic series) in the test with HESX1 [5].

Consider CGACGTTC, for which the binding signal in the test with HESX1 [1] is 6.45 upbm affinity estimate (log intensity, higher = more binding, comparable within an allelic series); with HESX1 [2], 6.3 upbm affinity estimate (log intensity, higher = more binding, comparable within an allelic series); in the test with HESX1 [3], 6.42 upbm affinity estimate (log intensity, higher = more binding, comparable within an allelic series); with HESX1 [4], 6.41 upbm affinity estimate (log intensity, higher = more binding, comparable within an allelic series); with HESX1 [5] it was 6.52 upbm affinity estimate (log intensity, higher = more binding, comparable within an allelic series).

In the case of CGGACAGA, the binding signal with HESX1 [1] was 6.41 upbm affinity estimate (log intensity, higher = more binding, comparable within an allelic series); with HESX1 [2], 6.53 upbm affinity estimate (log intensity, higher = more binding, comparable within an allelic series); with HESX1 [3] it was 6.49 upbm affinity estimate (log intensity, higher = more binding, comparable within an allelic series); with HESX1 [4], 6.59 upbm affinity estimate (log intensity, higher = more binding, comparable within an allelic series); in the test with HESX1 [5], 6.58 upbm affinity estimate (log intensity, higher = more binding, comparable within an allelic series).

Take GACGGCGA: the binding signal with HESX1 [1] was 6.46 upbm affinity estimate (log intensity, higher = more binding, comparable within an allelic series); with HESX1 [2], 6.46 upbm affinity estimate (log intensity, higher = more binding, comparable within an allelic series); in the test with HESX1 [3], 6.44 upbm affinity estimate (log intensity, higher = more binding, comparable within an allelic series); in the test with HESX1 [4], 6.52 upbm affinity estimate (log intensity, higher = more binding, comparable within an allelic series); with HESX1 [5] it was 6.44 upbm affinity estimate (log intensity, higher = more binding, comparable within an allelic series).

Turning to AGCGTTCG, the binding signal with HESX1 [1] is 6.54 upbm affinity estimate (log intensity, higher = more binding, comparable within an allelic series); with HESX1 [2], 6.5 upbm affinity estimate (log intensity, higher = more binding, comparable within an allelic series); with HESX1 [3], 6.53 upbm affinity estimate (log intensity, higher = more binding, comparable within an allelic series); with HESX1 [4], 6.53 upbm affinity estimate (log intensity, higher = more binding, comparable within an allelic series); with HESX1 [5] it was 6.63 upbm affinity estimate (log intensity, higher = more binding, comparable within an allelic series).

Consider CGTGCCAC, for which the binding signal with HESX1 [1] is 6.27 upbm affinity estimate (log intensity, higher = more binding, comparable within an allelic series); with HESX1 [2], 6.24 upbm affinity estimate (log intensity, higher = more binding, comparable within an allelic series); with HESX1 [3], 6.45 upbm affinity estimate (log intensity, higher = more binding, comparable within an allelic series); in the test with HESX1 [4] it was 6.56 upbm affinity estimate (log intensity, higher = more binding, comparable within an allelic series); with HESX1 [5] it was 6.43 upbm affinity estimate (log intensity, higher = more binding, comparable within an allelic series).

For AGCTTGCG, the binding signal was 6.46 upbm affinity estimate (log intensity, higher = more binding, comparable within an allelic series) with HESX1 [1]; 6.4 upbm affinity estimate (log intensity, higher = more binding, comparable within an allelic series) in the test with HESX1 [2]; 6.39 upbm affinity estimate (log intensity, higher = more binding, comparable within an allelic series) in the test with HESX1 [3]; 6.32 upbm affinity estimate (log intensity, higher = more binding, comparable within an allelic series) with HESX1 [4]; 6.52 upbm affinity estimate (log intensity, higher = more binding, comparable within an allelic series) with HESX1 [5].
